The text below walks through data of PubChem BioAssay (Tox21).

The structures appear in SMILES notation. Values joined by “and” are separate entries in the source; they are usually repeats but may differ in a detail not shown here. Equal values may be shown once. Records with an inconclusive call do not appear. Entries that show only a call come without a potency. Values without a mark were called inactive. Active and inactive are the calls of the source. Calls come from the whole dose curve; as a rule, active = well fitted cell-killing curve with a large enough effect in the repeat runs; inconclusive = weak or mixed curves, or effect the other way; inactive = no such curve, though single readings can be large or run the other way.
Potency is the fitted concentration of half-maximal effect.

The nature of this assay: Caspase-3/7 induction in CHO-K1 cells by small molecules, qHTS cell viability counter screen (AID 1346979). Note: nearly all actives have a fitted effect of over 35% in size. The following applies: CellTiter-Fluor fluorescence, 17 h; series mostly up to 92.4 µM. The text has this:
National Center for Advancing Translational Sciences [NCATS]
NIH Chemical Genomics Center [NCGC]
U.S. Environmental Protection Agency [EPA]
National Institutes of Environmental Health Sciences [NIEHS]
National Toxicology Program [NTP]
U.S. Food and Drug Administration [FDA]
Apoptosis is a process of programmed cell death and plays a central role in the development of multicellular organisms. It is a highly regulated process and induces cell death by activating caspases, which are the members of cysteine aspartic acid-specific protease (caspase) family. Caspases involved in apoptosis are classified by their mechanism of action as initiator caspases (caspase-2, -8, -9 and -10) and executioner caspases (caspase-3, -6, and -7). Inhibition of apoptosis results in number of cancers, autoimmune diseases, inflammatory diseases and viral infection. To identify small molecule compounds that induce apoptosis, a homogeneous, luminescent Caspase-Glo 3/7 assay was used. Wild type CHO-K1 cells were used to screen Tox21 libraries for identifying caspase-3/7 activity inducers. Also cytotoxicity of the compounds was tested in parallel by measuring the cell viability using CellTiter-Fluor assay system in the same wells.
Tox21 Assay Protocol Summary:
CHO-K1 cells were dispensed at 1,500 per well in 5uL of culture medium into white solid bottom 1536-well plates (Corning Life Sciences, Corning, NY) using a Multidrop Combi (Thermo Scientific, Waltham, MA) dispenser. The assay plates were incubated at 37 C and 5% CO2 for 5hr, and then 23nL of compounds dissolved in DMSO and positive control were transferred using a Pintool station (Wako, San Diego, CA). The assay plates were incubated at 37C and 5% CO2 for 17hr. For cytotoxicity read, after 16hr incubation at 37C, 1uL CellTiter-Fluor reagent (Promega Corporation, Madison, WI) was added to each well of the assay plates using Flying Reagent Dispenser (FRD, Aurora Discovery, San Diego, CA). After 1hr incubation at 37C and 5% CO2, the fluorescence signal was quantified using a ViewLux plate reader (PerkinElmer, Shelton, CT).
In general terms: qHTS replaces the single test concentration by a dilution series.
On to `Cc1c([N+](=O)[O-])cc2c(c1[N+](=O)[O-])C(C)(C)CC2(C)C`, for which the Potency entry was “inactive”.
As for `COCCC#N`, the Potency result is “inactive”.
Still for that read-out and setting: the result for `O=[N+]([O-])c1ccc(CCl)cc1` reads “inactive”.
The same measure, in the same setting: as for `NC(=O)C(Cl)Cl`, the entry is “inactive”; as for `O=c1[nH]c(Cl)c(Cl)cc1Cl`, “inactive”.
Consider `CCOP(=S)(OCC)Oc1cc(C)nc(N(CC)CC)n1`, for which the Potency result was “inactive”.
The same measure, in the same setting: the result for `CNC(=O)O/N=C(\C)C(C)S(C)(=O)=O` (stereo not given) reads “inactive”; that for `Clc1ccc(C2(Cn3cncn3)OCCO2)c(Cl)c1`, “inactive”.
Still for that read-out and setting: the result for `CC(Cc1ccc(OCC(=O)O)cc1)NCC(O)c1csc(C(F)(F)F)n1` (stereo not given) reads “inactive”; that for `CC(C)N(C(=O)SC/C(Cl)=C/Cl)C(C)C`, “inactive”; that for `CN(C)c1ccc(N)cc1`, 42.2 µM (active).
On to `Clc1c(Cl)c(Cl)c(Cl)c(Cl)c1Cl`, for which the activity change, negative = cytotoxicity was 0.636% [at 8.39 µM].
On to `O=C(O)CCCCCCNC1c2ccccc2CCc2ccccc21`, for which the Potency result is “inactive”.
For the compound `COP(=O)(OC)Oc1ccc([N+](=O)[O-])cc1`, the Potency entry is “inactive”.
The same measure, in the same setting: the result for `O.O.O.O=C([O-])[C@H]([O-])[C@@H]([O-])C(=O)[O-].O=C([O-])[C@H]([O-])[C@@H]([O-])C(=O)[O-].[K+].[K+].[Sb+3].[Sb+3]` reads 17.3 µM (active); that for `O=P(Cl)(Cl)Cl`, “inactive”.
Same read-out and setting: the result for `[O-][Cl+3]([O-])([O-])O` reads “inactive”.
The same measure, in the same setting: as for `CC1CN1` (stereo not given), the entry is “inactive”; as for `CCCCC(CC)COC(=O)OOC(C)(C)C` (stereo not given), “inactive”; as for `Cc1ccc(C)c2ccccc12`, “inactive”.
For `O=C(NC(=O)c1c(F)cccc1F)Nc1ccc(Oc2ccc(C(F)(F)F)cc2Cl)cc1F`, the Potency is 61.1 µM (active).
Same read-out and setting: as for `O=[N+]([O-])c1cc(C(F)(F)F)c(Cl)c([N+](=O)[O-])c1Nc1ncc(C(F)(F)F)cc1Cl`, the figure is 5.45 µM (active); as for `CCn1cc[n+](C)c1` (tested in a mixture with another compound), “inactive”; as for `CC(C)C(Nc1ccc(C(F)(F)F)cc1Cl)C(=O)OC(C#N)c1cccc(Oc2ccccc2)c1` (stereo not given), “inactive”.
For the compound `Oc1cccc(Cl)c1Cl`, the Potency result is “inactive”.
On to `CNC(=O)/C=C(\C)OP(=O)(OC)OC`, for which the Potency entry was “inactive”.
Turning to `N#Cc1sc2c(=O)c3ccccc3c(=O)c=2sc1C#N`, the Potency is 21.7 µM (active).
On the same count and under the same terms, the result for `CC1CCCC1` reads “inactive”.
Same read-out and setting: the result for `O=C(O)[C@H](O)[C@@H](O)C(=O)O` reads “inactive”; that for `CO/N=C(/C1=NOCCO1)c1ccccc1Oc1ncnc(Oc2ccccc2Cl)c1F`, 1.72 µM (active); that for `CC(C)N(C(=O)CCl)c1ccccc1`, 24.3 µM (active) and 27.3 µM (active).
On the same count and under the same terms, as for `CC1(C)[C@H](/C=C2\CCSC2=O)[C@@H]1C(=O)OCc1coc(Cc2ccccc2)c1`, the figure is 61.1 µM (active); as for `O=C(Cl)c1ccccc1F`, “inactive”.
In the case of `COc1ccc2c(c1OC)C(=O)O[C@@H]2[C@H]1c2cc3c(cc2CCN1C)OCO3`, the Potency is 21.5 µM (active).
On the same count and under the same terms, as for `CCN(CC)C(=O)N[C@@H]1C=C2c3cccc4[nH]cc(c34)C[C@@H]2N(C)C1`, the entry is “inactive”; as for `c1ccc(N=NNc2ccccc2)cc1`, 56.4 µM (active).
On the same count and under the same terms, the result for `CC(=O)[O][Sn]([c]1ccccc1)([c]1ccccc1)[c]1ccccc1` reads 0.154 µM (active).
As for `c1csc(-c2ccc(-c3cccs3)s2)c1`, the Potency result is “inactive”.
Same read-out and setting: the result for `CC(=O)[O-].CC(=O)[O-].O.O.O.[Pb+2]` reads “inactive”; that for `CN=C=O`, “inactive”.
